# Records with an inconclusive call do not appear. Where a call stands in place of a potency, no number is given. Unmarked numbers belong to inactive results. Active and inactive are the calls of the source. The call rests on the fitted dose curve; in most records, active means well fitted inhibition curve with a large enough effect in the signal ratio in the repeat runs, with a control signal flat; inconclusive means weak or mixed curves, or effect the other way; inactive means flat fitted curve, though single readings scatter; the % refers to the signal ratio.
# Biological target: D(2) dopamine receptor (Homo sapiens) (UniProt P14416)
# Sequence (P14416 whole entry, looked up): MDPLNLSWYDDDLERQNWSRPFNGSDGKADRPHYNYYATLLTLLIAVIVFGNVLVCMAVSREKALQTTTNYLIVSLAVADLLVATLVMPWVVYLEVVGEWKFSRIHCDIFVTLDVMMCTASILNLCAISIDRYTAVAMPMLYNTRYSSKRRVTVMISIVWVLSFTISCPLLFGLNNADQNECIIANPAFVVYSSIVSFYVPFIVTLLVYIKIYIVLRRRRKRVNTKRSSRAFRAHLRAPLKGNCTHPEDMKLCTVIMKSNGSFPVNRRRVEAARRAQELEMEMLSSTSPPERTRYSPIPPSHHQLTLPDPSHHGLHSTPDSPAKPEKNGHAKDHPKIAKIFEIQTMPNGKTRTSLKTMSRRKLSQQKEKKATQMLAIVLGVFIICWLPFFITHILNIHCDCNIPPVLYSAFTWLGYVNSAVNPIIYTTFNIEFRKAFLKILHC
# Assay: Dopamine D2 receptor (DRD2) small molecule antagonists, cell-based qHTS assay (AID 1963595)
# Conditions: HEK293-DRD2 cAMP HTRF antagonist mode; series mostly up to 92.4 µM
# Description: National Center for Advancing Translational Sciences [NCATS]
# Division of Preclinical Innovation [DPI]
# U.S. Environmental Protection Agency [EPA]
# National Institutes of Environmental Health Sciences [NIEHS]
# National Toxicology Program [NTP]
# U.S. Food and Drug Administration [FDA]
# DRD2 is the D2 subtype of the dopamine receptor, which is coupled to Gi subtype of G protein-coupled receptor. This G protein-coupled receptor inhibits adenylyl cyclase activity. The DRD2-HEK293 cell line stably expressing D2 dopamine receptor can be used for screening agonists and antagonists of interactions between D2 and its ligands. The Hek293-DRD2 cAMP assay is based on HTRF technology. It measures changes of cAMP accumulation in response to Gi coupled GPCR activation or inhibition.
# Tox21 Assay Protocol Summary:
# DRD2-Hek293 cells were dispensed at 600 cells/3uL/well in 1536-well white plates using a Multidrop Dispenser. After the assay plates were incubated at a 37 C/5% CO2 incubator for 24 h, 1 uL of Ro20-1724 at final concentration of 0.1 mM was transferred to the assay plate by a Flying Reagent Dispenser. Following Ro20-1724 addition, 23 nL of compound dissolved in DMSO, positive controls or DMSO only was added to the assay plates via Wako pintool station. The assay plates were incubated at room temperature for 10 min. Next, 1 uL of mixture of NKH477 (final concentration at 200 nM) and quinpirole (final concentration at 12 nM) was added into the plates. After the assay plates were incubated at room temperature for an additional 30 min, 2.5 ul/well of cAMP-d2 and 2.5 ul/well of anti-cAMP-cryptate were added respectively into the assay plates using a Flying Reagent Dispenser. The plates were incubated at room temperature for 1 h. The fluorescence intensity in the plates was measured at 340 nm excitation and 665 & 620 nm emission by an Envision plate reader.
# Potency means the concentration at half of the fitted maximal effect.
SMILES,"activity change, negative = inhibition",Potency
Nc1ccc(S(=O)(=O)Nc2ccnn2-c2ccccc2)cc1,1.2% [at 18.9 µM],–
C=Cc1ccccc1C=C,–,inactive
Cc1ccccc1C(=O)Nc1ccc(C(=O)N2CCCC(N(C)C)c3ccccc32)cc1 (stereo not given),–,inactive
Cc1[nH]c(=O)c(C#N)cc1-c1ccc2nccn2c1,–,inactive
COc1ccc(CCC(=O)c2c(O)cc(O[C@@H]3O[C@H](CO)[C@@H](O)[C@H](O)[C@H]3O[C@@H]3O[C@@H](C)[C@H](O)[C@@H](O)[C@H]3O)cc2O)cc1O,–,inactive
CCOC(=O)OC(C)OC1=C(C(=O)Nc2ccccn2)N(C)S(=O)(=O)c2ccccc21 (stereo not given),–,inactive
C[C@@H]1CN(c2c(F)c(N)c3c(=O)c(C(=O)O)cn(C4CC4)c3c2F)C[C@H](C)N1,0.614% [at 18.9 µM],–
Nc1ccc(NC(=O)c2ccc(N)cc2)cc1,–,inactive
OC(CCN1CCCCC1)(c1ccccc1)c1ccccc1,–,inactive
CC(=O)C(C)=O,–,inactive
CC(C)OC(=O)C(C)N(C(=O)c1ccccc1)c1ccc(F)c(Cl)c1 (stereo not given),–,inactive
CS(=O)(=O)c1ccc(-c2cn3ccccc3n2)cc1,–,inactive
C=C[C@@H](C)CCC=C(C)C,–,inactive
C/C=C(/C(=C/C)c1ccc(OC(C)=O)cc1)c1ccc(OC(C)=O)cc1,–,inactive
CCOc1ccccc1O[C@H](c1ccccc1)[C@H]1CNCCO1,–,inactive
C=C(C)C(=O)OCCCC,–,inactive
CC1=NS(=O)(=O)c2cc(Cl)ccc2N1,–,inactive
O=C(O)CCC(=O)C(=O)O,–,inactive
O=S(=O)(c1ccccc1)c1ccc(Cl)cc1,–,inactive
O=C1C(=O)c2ccccc2C(O)=C1C1CCC(c2ccc(Cl)cc2)CC1 (stereo not given),–,inactive

SMILES,"activity change, negative = inhibition",Potency
CCOC(=O)c1ccc(NC(=O)CN2CCCCC2)cc1,–,inactive
OC[C@@H](O)[C@H](O)[C@@H](O)[C@@H](O)CO,–,inactive
CCn1nc(Cc2ccccc2)cc1C1CCN(C[C@H]2C[C@H](N(C)[C@@H](C(=O)O)C(C)C)C[C@@H]2c2cccc(F)c2)CC1,–,inactive
[O]=[Mo](=[O])=[O],-0.307% [at 18.9 µM],–
O=C(/C=C/c1ccccc1)OC/C=C/c1ccccc1,–,inactive
CC1c2ccccc2CN1NC(=O)c1ccc(Cl)c(S(N)(=O)=O)c1 (stereo not given),–,inactive
CC/C=C(\C)C=O,–,inactive
COC(C)(OC)OC,–,inactive
CN(C)CCC=C1c2ccccc2C=Cc2ccccc21,–,33.5 µM (active)
c1ccc(C[P+](c2ccccc2)(c2ccccc2)c2ccccc2)cc1,–,inactive
OC1CCCc2ccccc21 (stereo not given),–,inactive
COc1ccccc1OC(=O)Oc1ccccc1OC,–,inactive
OCC(CBr)(CBr)CBr,–,inactive
[O-][n+]1cccc(CO)c1,–,inactive
CC(C)=CCC[C@@](C)(O)[C@H]1CC=C(C)CC1,–,inactive
CCN(CC)C(=O)N(CC)CC,–,inactive
N[C@H]1C(O)O[C@H](CO)[C@H](O)[C@@H]1O (stereo not given in full),–,inactive
CCOC(=O)CCC(=O)OCC,–,inactive
COc1ccc(NS(=O)(=O)c2ccc(N)cc2)nn1,–,inactive
O=C(c1ccc(O)cc1)c1ccc(O)cc1,–,inactive

# From PubChem BioAssay (Tox21)
